Screens from PubChem.
SF-1 inh: blocks the human nuclear receptor SF-1; Q13285; CHO-K1 Gal4-SF-1 LBD luciferase reporter; inhibition, % at 10 µM; 65,000 compounds, 0.55% hits; AID 525;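 active = inhibition above the mean inhibition of all tested compounds plus 3 SD, cut at about 48% in these data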;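 also: 0% = SF-1 transfected cells with DMSO and 100% = mock-transfected cells lacking SF-1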
Target sequence (Q13285 whole entry, looked up, the tested form may be a part): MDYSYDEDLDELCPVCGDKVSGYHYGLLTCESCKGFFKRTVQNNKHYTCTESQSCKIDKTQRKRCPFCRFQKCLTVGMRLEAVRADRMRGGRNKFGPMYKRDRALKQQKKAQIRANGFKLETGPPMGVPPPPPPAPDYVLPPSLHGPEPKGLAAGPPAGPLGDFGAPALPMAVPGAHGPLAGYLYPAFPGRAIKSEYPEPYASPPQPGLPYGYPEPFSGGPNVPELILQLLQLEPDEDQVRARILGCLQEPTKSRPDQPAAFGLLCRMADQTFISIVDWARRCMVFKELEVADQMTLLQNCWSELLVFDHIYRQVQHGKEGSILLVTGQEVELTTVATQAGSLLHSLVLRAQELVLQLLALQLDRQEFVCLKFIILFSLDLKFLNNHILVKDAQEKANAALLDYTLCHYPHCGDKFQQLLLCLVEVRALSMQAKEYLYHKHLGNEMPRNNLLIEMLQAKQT
* marks the source's active call; other numbers are inactive results. This is one part of a sample in which hits are shown more often than they occur.

SMILES	SF-1 inh
COCCn1c(C)cc(C(=O)CN2C(=O)NC3(CCCCCCC3)C2=O)c1C	-43
Cc1cc(NS(=O)(=O)c2ccccc2)n(-c2ccccc2)n1	1
CCOc1ccccc1C(=O)N1CCN(c2cccc(Cl)c2)CC1	55*
Cc1ccsc1C(=O)OCC(=O)Nc1sccc1C(N)=O	-74
O=C(CSc1nnnn1-c1ccccc1)Nc1nsc(-c2ccc(Cl)cc2)n1	88*
C=CCn1c(NCCc2ccccc2)nc2c1c(=O)n(C)c(=O)n2C	42
CC1(C)CC(=O)C2=C(C1)Oc1nc3ccccc3cc1C2C(C#N)C#N (stereo not drawn)	81*
COc1ccccc1CC1(C)NC(=O)N(CC(=O)N2CC(C)OC(C)C2)C1=O (stereo not drawn)	4
CC1CCCN(c2ncnc3c2cnn3-c2ccccc2)C1 (stereo not drawn)	48*
CCOC(=O)CNc1c(N2CCN(c3ccccn3)CC2)c(=O)c1=O	-14
CC1(C)CC(=O)C2=C(C1)Nc1ccccc1N=C2	-58
CCOC(=O)c1cnc(-n2nc(C)cc2C)nc1Nc1ccc2c(c1)OCO2	6
CN(C)CC(C(=O)c1ccccc1)c1ccccc1 (stereo not drawn)	68*
C=C(C)CSC1=C(C#N)C(c2ccccc2)CC(=O)N1 (stereo not drawn)	10
CN1CCN(C(=O)c2cccc(COc3cc(Cl)ccc3Cl)c2)CC1	-69
CCC(CC)c1nc(NCCC(=O)O)c2ccccc2n1	6
c1ccc(-c2cn3c4c(sc3n2)CCCC4)cc1	73*
CCC(=O)Nc1nc(C)cc(SCC(=O)OC)n1	2
CCc1nnc(NC(=O)CSc2nc(C)c3c(c2C#N)CCCC3)s1	-55
Cc1csc(NC(=O)c2sc3nc(-c4cccs4)ccc3c2N)n1	-50
CN1Cc2cc(C(=O)c3cc(Cl)cc(CSc4ncccn4)c3O)cnc2NC1=O	50*
CC(NC(=O)C1CCN(c2nnc(-n3cccc3)s2)CC1)C12CC3CC(CC(C3)C1)C2 (stereo not drawn)	-8
O=C(c1cccc(COc2ccc(Cl)cc2Cl)c1)N1CCN(c2ccccn2)CC1	-76
COc1ccc(NC(=O)NCCCN2CCN(c3cc(C)ccc3C)CC2)cc1	49*
O=S(=O)(NCc1cn2ccsc2n1)c1ccc(Oc2ccccc2)cc1	52*
SMILES	SF-1 inh
COC(=O)C1=C(CSc2nnnn2C)NC(=O)NC1c1cc(C)ccc1C (stereo not drawn)	3
Cc1ccc(NC(=O)C2CCCN(c3ncccn3)C2)cc1F (stereo not drawn)	-67
CCOC(=O)c1c(C)[nH]c(C(=O)COC(=O)CNC(=O)C2CCCCC2)c1C	0
CC(=O)N1CCN(c2ccc(Oc3nnnn3-c3ccccc3)cc2)CC1	18
Clc1ccc(OCc2nc(-c3ccncc3)no2)c(Cl)c1	-86
Cc1c(C(=O)NCc2ccco2)sc2nc(-c3ccccc3)cn12	-52
Nc1nc(CSc2ncn(-c3ccccc3)n2)cs1	-59
CCOC(=O)C1=Nc2ccccc2C1=[N+]=[N-]	84*
COc1cc2nc(=S)n3[nH]c(CCn4nc(C)cc4C)nc3c2cc1OC	61*
CCN(CC)S(=O)(=O)c1ccc(C(=O)NCc2n[nH]c(=S)n2Cc2ccccc2)cc1	4
COc1ccc(C(CCc2ccc(C)o2)NC(=O)Nc2ccc(OC)cc2OC)cc1 (stereo not drawn)	6
Cc1ccc(-c2cn3nc(C)c(C)nc3n2)cc1	79*
NC(=O)C1(N2CCCCC2)CCN(CC(=O)Nc2ccc(Oc3ccccc3)cc2)CC1	-2
COC(=O)C1=CN(C2CC2)C=C(C(=O)OC)C1c1ccccc1OC	-6
CCC1CCCCN1CCCNC(=O)CNC(=O)Cn1ccc2ccccc2c1=O (stereo not drawn)	5
Cc1ccc(-n2nnc3c(SCC(=O)NCc4ccco4)ncnc32)cc1	19
COc1ccc(N2CCN(C(=O)c3ccc(S(=O)(=O)N4CCOCC4)cc3)CC2)cc1	-13
CN(C)C(=O)CCc1nc(-c2ccc(C(C)(C)C)cc2)no1	83*
CCCC(c1nnnn1CCOC)N1CCN(c2cccc(OC)c2)CC1 (stereo not drawn)	0
Cc1ccc(C)c(CN2CCCNC2=O)c1	11
Cn1ccc(C(=O)OCC(=O)c2ccccc2)n1	-5
CCOCCCNC(=O)CS(=O)(=O)Cc1nc(-c2cccc(OC)c2)oc1C	-6
COc1cc2c(cc1NC(=O)c1ccc3c(c1)OCO3)oc1ccccc12	-54
C=CCNC(=O)NS(=O)(=O)c1ccc(C)cc1	4
CCOC(=O)C(C)Oc1cccc2c(=O)n(CC(=O)Nc3ccc4c(c3)OCCO4)ccc12 (stereo not drawn)	82*
SMILES	SF-1 inh
O=C(NCc1nnc(SC/C=C/c2ccccc2)o1)c1ccco1	10
C/C(N)=C(/C#N)C(=O)CSc1nc2ccc(C)cc2[nH]1	-77
Brc1ccc(-c2nc(-c3cccnc3)no2)o1	-66
CN(C)c1ccc(NC(=O)Nc2cccc(Cl)c2)cc1	-64
CCOC(=O)c1cc(-c2ccco2)nc2c1c(C)nn2-c1ccccc1	10
N#Cc1c(N2CCCC2)nc(N)c2c(N)nc(N3CCCC3)cc12	-50
O=C(Nc1ccc2c(c1)OCO2)C1COc2ccccc2O1 (stereo not drawn)	-11
CCOc1cc(CNC(=O)CN2C(=O)c3ccccc3S2(=O)=O)ccc1OC	9
COc1cc([C@@H]2c3cc4c(cc3[C@H](O)[C@H]3COC(=O)[C@H]23)OCO4)cc(OC)c1OC	78*
O=C(CSc1nnnn1C1CC2CCC1C2)Nc1ccnc2ccccc12 (stereo not drawn)	76*
CCOC(=O)c1sc2ncn(CC(=O)N(CC)CC)c(=O)c2c1C	17
Cc1ccc2[nH]c(-c3cccc(N)c3)cc2c1	-51
C/C(=N\O)c1ccc2c3c([nH]c2c1)CCCC3	-64
CC(C)(C)c1ccc(-c2cc(N)n[nH]2)cc1	48*
O=C(NCCN1CCCCCC1)C1CCC(CNS(=O)(=O)c2cccc3cccnc23)CC1 (stereo not drawn)	-3
O=C(CCC1(C(=O)O)CCC(=O)NC1)NCc1ccccc1 (stereo not drawn)	-20
CSc1nc(-c2ccccc2)nc2[nH]ccc(=O)c12	-12
CCC(=O)NC1(C(F)(F)F)C(=O)NC(C)=C1C#N (stereo not drawn)	12
O=C(O)c1cc2nc(-c3ccccc3)cc(C(F)(F)F)n2n1	7
CN(Cc1ccccc1)C(=O)CCNS(=O)(=O)c1ccc2c(c1)oc(=O)n2C	7
CC(C)CC(NC(=O)OC(C)(C)C)C(=O)NC(C(=O)N1CCCC1C(N)=O)C(C)C (stereo not drawn)	13
CCOc1ccc(OCC)c(NC(=O)CSc2nc3c(c(=O)n(C)c(=O)n3C)n2C(C)C)c1	-101
O=C(Cn1cc2c(n1)CCCC2)NCC1CCCO1 (stereo not drawn)	4
Cc1csc2nc(CNS(=O)(=O)c3ccc(-c4ccccc4)cc3)cn12	3
ONC(=Nc1ccccc1)C(=Nc1ccccc1)NO	7
COC(=O)C(C)n1cnc2c(cnn2-c2ccc(Cl)cc2)c1=O (stereo not drawn)	-53
OC1CCCCC1Sc1nc2ccccc2s1 (stereo not drawn)	-59
COc1ccc(-c2nnc(NC(=O)c3ccc(S(=O)(=O)N4COCC4(C)C)cc3)o2)cc1	50*
COc1ccc(-c2noc(-c3ccco3)n2)cc1OC	-50
O=C(Cn1nnc(-c2ccccc2)n1)OCc1csc(-c2ccccc2)n1	-19
